In PubChem BioAssay (Tox21):
Inconclusive results are not listed. The source made the active and inactive calls. Unless noted, calls follow the shape of the dose curve; as a rule, active = well fitted curve in the direction sought with a large enough effect in the repeat runs; inconclusive = weak or mixed curves; inactive = no such curve, though single readings can be large; an effect the other way counts as inactive or inconclusive.

How the values were obtained:
[1] = qHTS assay to identify small molecule agonists of H2AX (AID 1224845; active = well fitted activation curve with a large enough effect in the signal ratio in the repeat runs, not every such curve was filed as active; the % refers to the signal ratio; also: potency is read from the fitted curve at half-maximal effect)
In short: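 Wild-type CHO-K1 cells, plated overnight, exposed 3hr at 37C to 15 concentrations (0.76% DMSO final). Lysed, then HTRF anti-pH2AX (S139) cryptate and anti-H2AX-d2 antibodies, 24 hr room temperature; 665/620 nm emission read.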

[2] = qHTS assay to identify small molecule antagonists of the estrogen related receptor (ERR) signaling pathway from Tox21 library (AID 1224848); also: nearly all actives have a fitted effect of over 50% in size; also: potency is read from the fitted curve at half-maximal effect
In short: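 Quantitative high-throughput format: ERR reporter cells (2,000/well) pre-incubated 6 h, treated 18 h at 37 C with compounds in DMSO alongside positive and negative controls, then read by ONE-Glo luminescence.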

[3] = qHTS assay to identify small molecule agonists of the estrogen related receptor (ERR) signaling pathway from Tox21 library (AID 1224849; calls by dose curve; also: nearly all actives have a fitted effect of over 15% in size); details: ERR reporter cell line, ONE-Glo luciferase, 18 h; at 92.4 µM (top of the series) unless noted
In short: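 Quantitative HTS in agonist format: NTP ERR cell line, compounds transferred in DMSO after 6 h plating, 18 h incubation at 37 C, ONE-Glo luminescence endpoint.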

[4] = qHTS RealTime-Glo MT Cell Viability Assay in HepG2 cells - 24 hour (AID 1224867); also: nearly all actives have a fitted effect of over 50% in size; also: potency is read from the fitted curve at half-maximal effect
In short: (§1)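 Cell number in HepG2 cultures estimated from NanoLuc luminescence generated by metabolic reduction of a prosubstrate by living cells. The homogeneous, nonlytic format allowed repeated reads at 0, 8, 16, 24, 32 and 40 h of compound exposure.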

[5] = A CellTox Green Cytotoxicity Assay to monitor cytotoxicity in HEK293 cells - 0 hour (AID 1224869); also: nearly all actives have a fitted effect of over 50% in size
In short: (§2)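 Dead-cell fluorescence measured kinetically: asymmetric cyanine dye, HEK293, 600 cells/well, 5 h settle, 23 nL cpd/DMSO, 37 C, reads 0–40 h every 8 h.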

[6] = qHTS RealTime-Glo MT Cell Viability Assay in HepG2 cells - 40 hour (AID 1224870); also: nearly all actives have a fitted effect of over 50% in size; also: potency is read from the fitted curve at half-maximal effect
In short: (§3)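 HepG2 cells (600/well) mixed with RealTime-Glo MT reagent, settled 5 h at 37 C/5% CO2 before compound addition. Nonlytic NanoLuc luminescence from viable-cell prosubstrate reduction read repeatedly during 40 h treatment at 37 C.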

[7] = qHTS RealTime-Glo MT Cell Viability Assay in HepG2 cells - 8 hour (AID 1224873); also: nearly all actives have a fitted effect of over 55% in size; also: potency is read from the fitted curve at half-maximal effect
In short: as §3

[8] = qHTS RealTime-Glo MT Cell Viability Assay in HEK293 cells - 40 hour (AID 1224874); details: RealTime-Glo luminescence; max response: hits give low values; also: nearly all actives have a fitted effect of over 50% in size; also: potency is read from the fitted curve at half-maximal effect
In short: (§4)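 600 HEK293 cells per well, dispensed already mixed with RealTime-Glo MT reagents. Compound dosing came 5 h later. The same wells were read for luminescence at 0, 8, 16, 24, 32 and 40 h of exposure at 37 C.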

[9] = A CellTox Green Cytotoxicity Assay to monitor cytotoxicity in HEK293 cells - 24 hour (AID 1224875); also: nearly all actives have a fitted effect of over 45% in size; also: potency is read from the fitted curve at half-maximal effect
In short: as §2

[10] = A CellTox Green Cytotoxicity Assay to monitor cytotoxicity in HepG2 cells - 16 hour (AID 1224876); also: nearly all actives have a fitted effect of over 45% in size; also: potency is read from the fitted curve at half-maximal effect
In short: (§5)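 First, HepG2 cells (600/well) mixed with reagent were plated; second, after 5 h at 37 C they received compounds via pintool; third, fluorescence was measured at 0 h through 40 h at 8 h intervals.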

[11] = qHTS RealTime-Glo MT Cell Viability Assay in HepG2 cells - 32 hour (AID 1224877); also: nearly all actives have a fitted effect of over 55% in size
In short: as §1

[12] = qHTS RealTime-Glo MT Cell Viability Assay in HEK293 cells - 0 hour (AID 1224880); also: top concentration of the series differs between compounds; nearly all actives have a fitted effect of over 45% in size
In short: as §4

[13] = qHTS assay to identify small molecule agonists of the hypoxia (HIF-1) signaling pathway (AID 1224846; active = well fitted activation curve with a large enough effect in the signal ratio in the repeat runs, not every such curve was filed as active; the % refers to the signal ratio)
In short: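 Agonist mode reporter screen. ME-180 cells stably expressing bla under HRE control received test compounds in DMSO for 17 hrs (37C, 5% CO2), and beta-lactamase activity was then detected with the CCF4-AM FRET substrate.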

[14] = qHTS assay to identify small molecule agonists of H2AX - cell viability counter screen (AID 1224847; calls by dose curve; also: top concentration of the series differs between compounds; nearly all actives have a fitted effect of over 30% in size)
In short: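 CHO-K1 wt, 1000 cells/well, o/n 37C; cpds 15 conc, 3 h 37C, 0.76% DMSO; CellTiter-Glo, 30 min RT, luminescence.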

[15] = qHTS RealTime-Glo MT Cell Viability Assay in HEK293 cells - 32 hour (AID 1224868); also: nearly all actives have a fitted effect of over 50% in size; also: potency is read from the fitted curve at half-maximal effect
In short: (§6)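 Homogeneous bioluminescent viability format in HEK293 cells (600 cells/well). Following 5 h at 37 C/5% CO2, 23 nL compound was pintooled; the signal was measured repeatedly during 40 h incubation.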

[16] = A CellTox Green Cytotoxicity Assay to monitor cytotoxicity in HEK293 cells - 40 hour (AID 1224871); also: nearly all actives have a fitted effect of over 45% in size; also: potency is read from the fitted curve at half-maximal effect
In short: as §2

[17] = qHTS RealTime-Glo MT Cell Viability Assay in HEK293 cells - 16 hour (AID 1224872)
In short: as §6

[18] = A CellTox Green Cytotoxicity Assay to monitor cytotoxicity in HepG2 cells - 24 hour (AID 1224878); also: nearly all actives have a fitted effect of over 45% in size; also: potency is read from the fitted curve at half-maximal effect
In short: as §5

[19] = A CellTox Green Cytotoxicity Assay to monitor cytotoxicity in HepG2 cells - 40 hour (AID 1224879); also: nearly all actives have a fitted effect of over 40% in size; also: potency is read from the fitted curve at half-maximal effect
In short: as §5
% is scaled to controls: 0 for no effect and ±100 for the full control effect.

Cc1cccc(Oc2ccccc2)c1
inactive: Potency [1] | activity change, positive = activation [3] -65.1% | Potency [4] | Potency [5] | Potency [6] | Potency [7] | Potency [9] | Potency [10] | Potency [11] | Potency [12]
active: Potency [2] 26.6 µM | Potency [8] 47.8 µM

Cc1ccc(O)c([C@H](CCN(C(C)C)C(C)C)c2ccccc2)c1
active: Potency [18] 21.3 µM | Potency [19] 23.9 µM
inactive: outcome [13] | Potency [14] | Potency [4] | Potency [15] | Potency [5] | Potency [6] | Potency [16] | Potency [17] | Potency [7] | Potency [9] | Potency [10] | Potency [12]

CC(=O)c1ccc2c(c1)[C@H](NC(=O)c1ccc(F)cc1)[C@@H](O)C(C)(C)O2
inactive: outcome [13] | Potency [14] | Potency [4] | Potency [15] | Potency [5] | Potency [6] | Potency [16] | Potency [17] | max response [8] -0.992% | Potency [11] | Potency [18] | Potency [12]

NCCCOCCOCCOCCCN
inactive: Potency [1] | Potency [4] | Potency [5] | Potency [6] | Potency [7] | max response [8] -18% | Potency [9] | Potency [10] | Potency [11] | Potency [18] | Potency [19] | Potency [12]

CC(=O)Nc1ccc(/C=N/NC(N)=S)cc1
inactive: outcome [13] | Potency [14] | Potency [4] | Potency [15] | Potency [5] | Potency [6] | Potency [16] | Potency [17] | Potency [7] | max response [8] 0.836% | Potency [9] | Potency [10] | Potency [11] | Potency [18] | Potency [19] | Potency [12]

CCOC(=O)[C@H](CCc1ccccc1)N[C@H]1CCc2ccccc2N(CC(=O)O)C1=O
active: Potency [18] 26.8 µM | Potency [19] 26.8 µM
inactive: Potency [5]

CC(C)(C)c1cc(CCC(=O)OCC(COC(=O)CCc2cc(C(C)(C)C)c(O)c(C(C)(C)C)c2)(COC(=O)CCc2cc(C(C)(C)C)c(O)c(C(C)(C)C)c2)COC(=O)CCc2cc(C(C)(C)C)c(O)c(C(C)(C)C)c2)cc(C(C)(C)C)c1O
inactive: Potency [1] | Potency [14] | Potency [4] | Potency [5] | Potency [6] | Potency [16] | Potency [17] | Potency [7] | max response [8] 0.256% | Potency [9] | Potency [10] | Potency [18] | Potency [19] | Potency [12]

CC(C)(C)C(=O)OCOP(=O)(COCCn1cnc2c(N)ncnc21)OCOC(=O)C(C)(C)C
inactive: Potency [14] | activity change, positive = activation [3] -1.22% [at 42.5 µM] | Potency [4] | Potency [5] | Potency [6] | Potency [16] | Potency [7] | Potency [9] | Potency [10] | Potency [11] | Potency [18] | Potency [19] | Potency [12]
active: Potency [1] 0.277 µM | Potency [15] 0.756 µM | Potency [8] 0.848 µM

c1ccc(CNCc2ccccc2)cc1
inactive: Potency [1] | Potency [4] | Potency [15] | Potency [5] | Potency [6] | Potency [16] | Potency [7] | Potency [9] | Potency [10] | Potency [11] | Potency [18] | Potency [19] | Potency [12]

COCCOCCOCCOCCOC
inactive: Potency [1] | Potency [14] | Potency [4] | Potency [5] | Potency [6] | Potency [16] | Potency [17] | Potency [7] | max response [8] -6.35% | Potency [9] | Potency [10] | Potency [11] | Potency [18] | Potency [19] | Potency [12]

CCN(CC)CCOc1ccc2c(c1)C(=O)c1cc(OCCN(CC)CC)ccc1-2
active: Potency [2] 18.8 µM | Potency [15] 13.4 µM | Potency [19] 26.8 µM
inactive: outcome [13] | activity change, positive = activation [3] -38.3% [at 42.5 µM] | Potency [5] | Potency [7] | Potency [9] | Potency [10] | Potency [12]

CN1CCC(=C2c3ccccc3C=Cc3ccccc32)CC1
active: Potency [19] 26.8 µM
inactive: Potency [14] | Potency [2] | activity change, positive = activation [3] 5.98% [at 42.5 µM] | Potency [5] | Potency [6] | Potency [17] | Potency [7] | Potency [9] | Potency [11] | Potency [12]

S=C(S)NCCNC(=S)S
inactive: outcome [13] | Potency [14] | Potency [4] | Potency [15] | Potency [5] | Potency [6] | Potency [16] | max response [8] -4.71% | Potency [10] | Potency [11] | Potency [18] | Potency [12]

CC(C)NCC(O)c1cc(O)cc(O)c1 (stereo not given)
inactive: outcome [13] | Potency [14] | Potency [2] | activity change, positive = activation [3] 10.5% [at 42.5 µM] | Potency [4] | Potency [15] | Potency [5] | Potency [6] | Potency [7] | max response [8] 1.47% | Potency [9] | Potency [10] | Potency [11] | Potency [18] | Potency [19] | Potency [12]

O=C(O)Cc1sc(-c2ccccc2)nc1-c1ccc(Cl)cc1
inactive: Potency [14] | activity change, positive = activation [3] -15.3% [at 42.5 µM] | Potency [4] | Potency [15] | Potency [5] | Potency [6] | Potency [17] | Potency [7] | max response [8] 0.938% | Potency [9] | Potency [10] | Potency [11] | Potency [18] | Potency [19]

C=CC(=O)OCCOC(=O)CCC(=O)O
active: activity change, positive = activation [3] 67.1%
inactive: outcome [13] | Potency [2] | Potency [4] | Potency [15] | Potency [5] | Potency [6] | Potency [16] | Potency [17] | Potency [7] | max response [8] 19.5% | Potency [9] | Potency [10] | Potency [11] | Potency [18] | Potency [12]

NC(N)=NN=C(/C=C/c1ccc([N+](=O)[O-])o1)/C=C/c1ccc([N+](=O)[O-])o1
active: Potency [2] 2.66 µM | Potency [4] 1.69 µM | Potency [6] 1.51 µM | Potency [16] 8.49 µM | Potency [7] 4.25 µM | Potency [8] 0.848 µM | Potency [9] 10.7 µM | Potency [10] 3.79 µM | Potency [18] 2.13 µM | Potency [19] 1.69 µM
inactive: Potency [1] | activity change, positive = activation [3] -66.8% [at 42.5 µM] | Potency [5] | Potency [12]
